Measurements published in PubChem BioAssay.
Activity calls are given as the source filed them.

Experiments:
[1] = test system: Plasmodium falciparum Sir2 (PF13_0152, Sir2A); assay: pfSir2 binders on small-molecule microarrays, primary screen, biochemical, small-molecule microarray, 635 nm fluorescence (AID 1098); details: small-molecule microarray binding, fluorescence 635 nm; higher = more signal;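 note: score merges spot fluorescence intensity with its signal-to-noise ratio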
[2] = small-molecule microarray binders of probe aDKK1, primary screen, biochemical, biotinylated probe, 635/667 nm fluorescence (AID 1099); details: higher = more signal;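 note: score merges 667nm spot fluorescence with signal to noise across triplicate slides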
[3] = small-molecule microarray binders of probe aCHRDL2, primary screen, biochemical, biotinylated probe, 635/667 nm fluorescence (AID 1100); details: higher = more signal
[4] = splicing luciferase reporter signal modulators, primary screen, spliceosome inhibition project, cell-based, HEK293, splice +/- reporter (AID 1101); details: luminescence, 24 h, higher = more signal, called active from +8 up or from −8 down;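 note: HEK293 cells carrying a splicing-competent luciferase reporter gene; test concentration not given here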
[5] = biological target: Fibroblast growth factor 10 (Homo sapiens) (UniProt O15520); assay: FGF10 binders on small-molecule microarrays, primary screen, biochemical, small-molecule microarray, 635 nm fluorescence (AID 1102); details: FGF10 binding, fluorescence 635 nm, higher = more signal
Fibroblast growth factor 10 (Homo sapiens), sequence (O15520 whole entry, looked up): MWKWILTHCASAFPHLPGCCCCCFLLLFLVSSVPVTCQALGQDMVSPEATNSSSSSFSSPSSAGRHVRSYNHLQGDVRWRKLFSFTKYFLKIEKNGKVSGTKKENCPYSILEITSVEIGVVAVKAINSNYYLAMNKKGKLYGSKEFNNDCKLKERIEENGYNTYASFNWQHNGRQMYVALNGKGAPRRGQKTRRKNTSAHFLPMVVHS

[6] = test system: glycogen synthase kinase-3 (GSK3A per assay name; protocol says GSK3B); assay: GSK3 binders on small-molecule microarrays, primary screen, biochemical, small-molecule microarray, 635 nm fluorescence, GSK3A (AID 1103); details: small-molecule microarray binding, fluorescence 635 nm; higher = more signal; note: the record names both GSK3A and GSK3B
[7] = biological target: Epidermal growth factor receptor (Homo sapiens) (UniProt P00533); assay: EGFR binders on small-molecule microarrays, primary screen, biochemical, small-molecule microarray, 635 nm fluorescence (AID 1104); details: EGFR binding, higher = more signal;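 note: score merges 667 nm emission intensity with spot signal to noise over triplicate slides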
Epidermal growth factor receptor (Homo sapiens), sequence (P00533 whole entry, looked up): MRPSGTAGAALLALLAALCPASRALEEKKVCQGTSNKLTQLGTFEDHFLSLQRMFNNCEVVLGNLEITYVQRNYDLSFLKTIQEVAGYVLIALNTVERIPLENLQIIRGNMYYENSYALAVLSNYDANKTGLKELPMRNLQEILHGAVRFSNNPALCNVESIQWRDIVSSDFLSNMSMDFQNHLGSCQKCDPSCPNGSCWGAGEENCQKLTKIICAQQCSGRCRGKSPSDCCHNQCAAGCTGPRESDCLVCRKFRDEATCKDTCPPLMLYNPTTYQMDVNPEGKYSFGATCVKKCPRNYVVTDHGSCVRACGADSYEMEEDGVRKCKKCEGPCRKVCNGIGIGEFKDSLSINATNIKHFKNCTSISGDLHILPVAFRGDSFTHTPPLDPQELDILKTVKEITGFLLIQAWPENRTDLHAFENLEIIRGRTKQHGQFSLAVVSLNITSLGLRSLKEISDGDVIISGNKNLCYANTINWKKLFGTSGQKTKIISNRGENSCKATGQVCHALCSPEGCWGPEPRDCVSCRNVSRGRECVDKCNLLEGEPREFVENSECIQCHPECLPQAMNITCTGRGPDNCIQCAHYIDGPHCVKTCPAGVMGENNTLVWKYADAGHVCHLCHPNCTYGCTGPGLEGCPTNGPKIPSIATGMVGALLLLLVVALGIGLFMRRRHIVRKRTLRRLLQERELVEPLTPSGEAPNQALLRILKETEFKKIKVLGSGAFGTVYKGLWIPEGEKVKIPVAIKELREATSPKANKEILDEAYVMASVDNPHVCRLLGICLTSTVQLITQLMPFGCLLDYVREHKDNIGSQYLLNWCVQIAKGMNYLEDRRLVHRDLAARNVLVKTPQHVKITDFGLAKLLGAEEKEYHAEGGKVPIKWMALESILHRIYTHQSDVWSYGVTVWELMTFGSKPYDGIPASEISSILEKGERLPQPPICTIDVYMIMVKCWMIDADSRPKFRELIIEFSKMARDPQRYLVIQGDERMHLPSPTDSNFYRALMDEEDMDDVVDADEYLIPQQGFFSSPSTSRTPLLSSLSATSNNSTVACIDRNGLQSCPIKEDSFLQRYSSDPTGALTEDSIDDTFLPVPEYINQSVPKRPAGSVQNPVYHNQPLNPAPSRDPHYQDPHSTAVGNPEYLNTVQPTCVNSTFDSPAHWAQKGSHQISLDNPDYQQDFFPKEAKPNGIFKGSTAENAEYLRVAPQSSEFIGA

[8] = biological target: Follistatin-related protein 3 (Homo sapiens) (UniProt O95633); assay: FSTL3 binders on small-molecule microarrays, primary screen, biochemical, small-molecule microarray, 635 nm fluorescence (AID 1105); details: FSTL3 binding, higher = more signal;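 note: score merges emission near 667 nm and signal to noise per printed spot across three slides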
Follistatin-related protein 3 (Homo sapiens), sequence (O95633 whole entry, looked up): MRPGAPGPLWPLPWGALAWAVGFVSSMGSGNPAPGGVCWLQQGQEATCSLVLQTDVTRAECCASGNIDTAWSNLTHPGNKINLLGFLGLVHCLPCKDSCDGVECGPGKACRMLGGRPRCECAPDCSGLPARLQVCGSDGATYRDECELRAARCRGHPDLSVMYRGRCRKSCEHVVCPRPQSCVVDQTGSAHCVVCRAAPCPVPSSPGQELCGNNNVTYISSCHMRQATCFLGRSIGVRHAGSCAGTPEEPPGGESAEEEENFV

[9] = biological target: Dickkopf-related protein 1 (Homo sapiens) (UniProt O94907); assay: DKK1 binders on small-molecule microarrays, primary screen, biochemical, small-molecule microarray, 635 nm fluorescence scan (AID 1106); details: DKK1 binding, higher = more signal;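 note: score merges emission near 667 nm with signal to noise over three replicate slides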
Dickkopf-related protein 1 (Homo sapiens), sequence (O94907 whole entry, looked up): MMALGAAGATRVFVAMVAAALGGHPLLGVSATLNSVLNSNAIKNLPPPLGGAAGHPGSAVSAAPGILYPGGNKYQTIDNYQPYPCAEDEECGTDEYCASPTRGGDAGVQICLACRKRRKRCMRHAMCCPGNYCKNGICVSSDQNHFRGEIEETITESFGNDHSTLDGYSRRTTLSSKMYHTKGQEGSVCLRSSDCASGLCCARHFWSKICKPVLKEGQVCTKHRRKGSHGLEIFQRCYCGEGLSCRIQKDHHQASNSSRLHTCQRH

[10] = test system: Inhibin beta A chain (activin A); assay: INHBA (activin A) binders on microarrays, primary screen, biochemical, small-molecule microarray, 635 nm fluorescence scan (AID 1107); details: small-molecule microarray binding, higher = more signal;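 note: mouse activin A protein probed at 4.33 µg/mL on printed slides; score merges bound-protein fluorescence near 667 nm with spot signal-to-noise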
[11] = test system: Human papillomavirus type 1a protein E7 (residues 44-93); assay: HPV1a E7 fragment binders on microarrays, primary screen, biochemical, small-molecule microarray, residues 44-93, 635 nm fluorescence (AID 1108); details: small-molecule microarray binding, fluorescence 635 nm; higher = more signal;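 note: E7 fragment applied at 1 µg/mL in TBST for 1 h at 4 C; score combines spot fluorescence with its signal to noise ratio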
[12] = modulators of HCV replicon luciferase signal, primary screen, HCV replication inhibitor project, Huh7 cells, luciferase reporter (AID 1109); details: 48 h, higher = more signal;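 note: huh7 hepatoma cells harbouring a luciferase neomycin HCV replicon reporter; luciferase luminescence as measure of HCV replicon replication; test concentration not given here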
[13] = biological target: Left-right determination factor 2 (Homo sapiens) (UniProt O00292); assay: LEFTY2 binders on small-molecule microarrays, primary screen, biochemical, small-molecule microarray, 635 nm fluorescence scan (AID 1110); details: LEFTY2 binding, higher = more signal
Left-right determination factor 2 (Homo sapiens), sequence (O00292 whole entry, looked up): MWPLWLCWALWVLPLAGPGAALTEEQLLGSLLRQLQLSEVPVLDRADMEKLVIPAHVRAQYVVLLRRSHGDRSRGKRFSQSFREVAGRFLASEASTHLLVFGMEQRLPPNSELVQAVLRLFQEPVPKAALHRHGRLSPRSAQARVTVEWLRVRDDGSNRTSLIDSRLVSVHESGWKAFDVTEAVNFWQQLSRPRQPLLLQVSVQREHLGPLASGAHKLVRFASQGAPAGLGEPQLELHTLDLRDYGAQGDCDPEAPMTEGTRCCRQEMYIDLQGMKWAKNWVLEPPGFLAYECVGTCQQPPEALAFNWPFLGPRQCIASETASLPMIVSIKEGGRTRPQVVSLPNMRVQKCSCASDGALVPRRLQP

[14] = biological target: Calmodulin-1 (Homo sapiens) (UniProt P0DP23); assay: CALM1 binders on microarrays, EGTA buffer, profiling panel, biochemical, small-molecule microarray, Cy5-labelled CALM1 (AID 1111); details: Cy5-CALM1 binding fluorescence, higher = more signal;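 note: labelled calmodulin applied in Tris saline Tween buffer holding calcium plus EGTA and DTT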
[15] = biological target: Calmodulin-1 (Homo sapiens) (UniProt P0DP23); assay: calcium-bound CALM1 binders on microarrays, profiling panel, artefact control for SMM control-protein annotation, biochemical, small-molecule microarray, Cy5-labelled CALM1, plus calcium (AID 1112); details: Cy5-CALM1 binding fluorescence, higher = more signal;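 note: score merges spot fluorescence with signal to noise from triplicate slides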
[16] = small-molecule microarray binders of probe aWnt5a, primary screen, biochemical, biotinylated probe, 635/667 nm fluorescence (AID 1113); details: higher = more signal;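 note: score merges 667 nm fluorescence intensity with signal-to-noise per printed feature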
[17] = small-molecule microarray binders of probe aShh, primary screen, biochemical, biotinylated probe, 635/667 nm fluorescence (AID 1114); details: higher = more signal;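 note: probe is biotin-labelled aShh protein from a stem cell growth factor screen; measures binding of labelled protein to compounds printed on the slide; score merges feature fluorescence at 667 nm with signal-to-noise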
[18] = small-molecule microarray binders of probe aNog, primary screen, biochemical, biotinylated probe, 635/667 nm fluorescence (AID 1115); details: higher = more signal;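 note: probe is biotinylated aNog protein used at 0.15 µg/mL for 1 h at 4 C; z-score combines 667 nm fluorescence of each spot with its signal to noise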
[19] = biological target: Torsin-1A-interacting protein 1 (Homo sapiens) (UniProt Q5JTV8); assay: LAP1 binders from COS7 cell lysate, primary screen, small-molecule microarray, 635/667 nm fluorescence (AID 1116); details: COS7-hLAP1 lysate binding, 635 nm fluorescence, higher = more signal
Torsin-1A-interacting protein 1 (Homo sapiens), sequence (Q5JTV8 whole entry, looked up): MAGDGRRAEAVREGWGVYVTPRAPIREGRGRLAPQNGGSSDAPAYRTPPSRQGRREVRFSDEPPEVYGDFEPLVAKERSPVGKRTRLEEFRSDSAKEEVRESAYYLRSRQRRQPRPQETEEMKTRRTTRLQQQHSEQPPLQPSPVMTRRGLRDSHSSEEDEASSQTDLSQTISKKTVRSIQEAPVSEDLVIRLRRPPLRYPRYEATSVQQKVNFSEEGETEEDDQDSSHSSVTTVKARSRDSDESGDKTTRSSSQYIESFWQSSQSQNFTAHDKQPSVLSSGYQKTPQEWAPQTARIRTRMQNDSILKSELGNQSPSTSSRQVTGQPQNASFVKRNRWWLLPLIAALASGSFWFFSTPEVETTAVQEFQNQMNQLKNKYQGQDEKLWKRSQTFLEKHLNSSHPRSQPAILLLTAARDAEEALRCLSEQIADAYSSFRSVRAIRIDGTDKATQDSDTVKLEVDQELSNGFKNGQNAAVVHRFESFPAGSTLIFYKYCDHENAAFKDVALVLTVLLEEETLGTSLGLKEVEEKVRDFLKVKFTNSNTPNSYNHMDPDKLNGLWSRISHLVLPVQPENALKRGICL

[20] = biological target: Alpha-bungarotoxin (Bungarus multicinctus) (UniProt P60615); assay: alpha-bungarotoxin binders on microarray, profiling panel, artefact control for SMM control protein annotation, biochemical, small-molecule microarray, Alexa647 label, 635/667 nm fluorescence (AID 1117); details: alpha-BTX-A647 binding fluorescence, higher = more signal
Alpha-bungarotoxin (Bungarus multicinctus), sequence (P60615 whole entry, looked up): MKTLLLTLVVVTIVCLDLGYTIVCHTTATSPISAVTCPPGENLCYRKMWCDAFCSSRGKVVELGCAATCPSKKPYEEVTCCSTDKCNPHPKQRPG

SMILES	composite z-score [1]	composite z-score [2]	composite z-score [3]	z-score [4]	composite z-score [5]	composite z-score [6]	composite z-score [7]	composite z-score [8]	composite z-score [9]	composite z-score [10]	composite z-score [11]	z-score [12]	composite z-score [13]	composite z-score [14]	composite z-score [15]	composite z-score [16]	composite z-score [17]	composite z-score [18]	composite z-score [19]	composite z-score [20]
COCCOC(=O)N1C(=O)[C@@]2(c3cc(C#CCCO)ccc31)[C@H](c1ccc(OCCO)cc1)N1[C@H](c3ccccc3)[C@H](c3ccccc3)OC(=O)[C@H]1[C@@H]2C(=O)NC[C@H](O)c1ccccc1	1.3	0.0564	-0.0641	-0.6 (inactive)	1.31	1	0.776	1.41	0.923	0.701	1.39	-1.13	0.795	0.969	0.003	-0.001	-0.0904	-0.213	1.29	1.05
CC(=O)NCCCC[C@@H]1NC(=O)[C@@H]2C[C@H](C(=O)NCCCCCCN(C)C)[C@H](c3ccc(O)cc3)N2C1=O	1.02	0.363	0.117	-1.45 (inactive)	1.25	1.36	1.31	1.5	1.86	0.11	-0.0336	1.08	0.73	-0.158	-1.14	-0.201	0.0712	1.01	1.84	1.65
CCOC(=O)[C@H]1C/C=C/C[C@H](C(=O)OCC)C(=O)O[C@H]2[C@@H](OC)O[C@H](CO)[C@@H](OC(=O)Nc3ccc(Br)cc3)[C@@H]2OC1=O	0.895	-0.0855	0.68	-3.54 (inactive)	0.217	1.02	0.047	0.576	0.251	0.706	0.205	-3.56	0.561	1.64	0.155	-0.0704	0.0515	1.5	0.396	0.465
Cc1ccc(S(=O)(=O)N[C@H]2COC(=O)CC=C[C@H](C)COC(=O)N[C@@H](C)C(=O)CC=C[C@@H]2C)cc1	0.38	-0.589	-1.38	-0.381 (inactive)	0.588	0.604	0.831	1.4	2.08	0.283	-0.417	-0.47	1.05	-0.643	-1.39	-0.1	-0.0243	-0.345	0.0478	0.0411
COC(=O)Cn1c(C(=O)N2CCCC2)cc2c1C[C@H]1CN(C(=O)c3ccccc3)[C@@](Cc3ccc(OC)cc3)(C(=O)OC)[C@@H]21	0.41	1.37	1.1	-1.76 (inactive)	0.388	0.203	0.559	0.348	-0.467	1.04	1.44	-1.21	-0.304	1.55	0.367	0.129	0.593	1.83	0.478	0.841
CCN1C(C)=C(C(=O)OC)[C@@H](c2ccccc2)N2C(=O)[C@](O)(C(=O)OC)[C@@H](c3ccccc3)C(C(=O)c3ccccc3)=C12	0.689	0.0153	-0.396	-2.45 (inactive)	0.436	0.779	0.385	0.363	0.812	-0.411	0.474	-1.15	0.499	0.0865	0.0844	-0.0685	0.166	0.158	0.653	0.232
COc1cc([C@@H]2N[C@H](C(=O)O)Cc3c2[nH]c2ccccc32)cc(OC)c1OC	0.175	-0.0572	-0.272	-0.526 (inactive)	0.644	0.167	0.3	0.508	0.977	-1.7	0.297	-0.0056	0.649	-0.0344	-0.494	-0.0328	-0.221	0.0374	0.0517	0.441
CO[C@@H]1COC(=O)[C@H](C)NC(=O)CC=C[C@@H](C)[C@H](NS(=O)(=O)c2ccc(C)cc2)COC(=O)CC=C[C@@H]1C	-0.876	-0.435	-0.505	-0.373 (inactive)	0.0743	-0.11	0.286	-0.0201	0.0647	-0.204	-0.232	0.108	0.46	-0.356	-0.239	-0.0718	-0.138	-0.246	0.117	-0.573
